# Measured values as given in PMC7862700, “An all-to-all approach to the identification of sequence-specific readers for epigenetic DNA modifications on cytosine”.
# Experiments:
# Experiment in all cases: DAPPL (digital affinity profiling via proximity ligation, sequencing); 10 mM Tris-HCl pH 7.5, 50 mM NaCl, 1 mM DTT, 4% glycerol, room temperature, 30 min; GST-TFs on glutathione beads, 16-mer random dsDNA library, 0.1% formaldehyde crosslink after washing; high values mean tight binding
# Settings in all cases: protein: recombinant; tags: N-terminal GST; dsDNA, one strand shown
# FLI1 = target: T1, FLI1 (Homo sapiens, UniProt Q01543 1-452)
# T1 sequence: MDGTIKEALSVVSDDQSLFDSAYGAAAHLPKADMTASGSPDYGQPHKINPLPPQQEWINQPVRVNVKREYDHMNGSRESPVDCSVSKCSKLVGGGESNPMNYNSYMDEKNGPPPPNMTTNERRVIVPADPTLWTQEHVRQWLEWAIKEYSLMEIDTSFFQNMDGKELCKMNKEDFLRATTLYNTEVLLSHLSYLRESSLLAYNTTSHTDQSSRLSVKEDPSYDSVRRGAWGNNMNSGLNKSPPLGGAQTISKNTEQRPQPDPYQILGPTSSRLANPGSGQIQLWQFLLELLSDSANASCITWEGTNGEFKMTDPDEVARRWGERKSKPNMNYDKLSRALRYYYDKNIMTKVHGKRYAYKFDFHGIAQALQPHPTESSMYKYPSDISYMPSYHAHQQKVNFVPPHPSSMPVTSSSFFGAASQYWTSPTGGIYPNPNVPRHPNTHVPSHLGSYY
# How it was run: (§1)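 Binding signal is given per hexamer as its read frequency for a factor divided by its frequency in the tag-only sample. GST-fused human transcription factors were expressed in yeast, captured on glutathione beads, barcoded with DNA and pooled with that sample, then incubated with 200 nmole of a 16-mer random double-stranded DNA library in Tris/NaCl/DTT/glycerol buffer for 30 min at room temperature. The pools were then washed, crosslinked, proximity-ligated, amplified by PCR and sequenced on an Illumina NextSeq500.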
# ELK1 = target: T2, ELK1 (Homo sapiens, UniProt P19419 1-428)
# T2 sequence: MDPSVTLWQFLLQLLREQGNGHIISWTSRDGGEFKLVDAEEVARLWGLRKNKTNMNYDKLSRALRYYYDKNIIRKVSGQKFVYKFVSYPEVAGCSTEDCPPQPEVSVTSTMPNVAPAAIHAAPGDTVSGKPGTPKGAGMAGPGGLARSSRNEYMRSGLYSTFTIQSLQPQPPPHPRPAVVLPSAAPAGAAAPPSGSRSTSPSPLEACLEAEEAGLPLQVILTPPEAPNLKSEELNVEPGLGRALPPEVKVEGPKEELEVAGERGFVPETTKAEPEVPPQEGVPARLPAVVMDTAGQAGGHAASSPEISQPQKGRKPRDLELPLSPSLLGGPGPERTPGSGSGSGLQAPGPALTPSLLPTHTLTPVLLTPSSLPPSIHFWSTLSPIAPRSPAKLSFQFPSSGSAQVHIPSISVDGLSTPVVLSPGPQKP
# How it was run: as §1
# GABPA = target: T3, GABPA (Homo sapiens, UniProt Q06546 1-454)
# T3 sequence: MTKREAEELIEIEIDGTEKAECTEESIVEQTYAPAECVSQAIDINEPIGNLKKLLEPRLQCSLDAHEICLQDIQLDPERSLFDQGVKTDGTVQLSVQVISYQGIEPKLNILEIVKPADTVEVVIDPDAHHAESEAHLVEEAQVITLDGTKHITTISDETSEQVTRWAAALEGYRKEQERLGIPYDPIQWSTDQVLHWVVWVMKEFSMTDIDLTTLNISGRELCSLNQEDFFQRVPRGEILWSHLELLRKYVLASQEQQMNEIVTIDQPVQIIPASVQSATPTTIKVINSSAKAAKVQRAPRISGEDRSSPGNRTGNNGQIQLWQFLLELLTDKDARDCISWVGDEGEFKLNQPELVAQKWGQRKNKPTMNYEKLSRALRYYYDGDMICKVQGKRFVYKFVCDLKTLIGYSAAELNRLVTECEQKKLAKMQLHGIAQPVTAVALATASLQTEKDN
# How it was run: as §1
# ERG = target: T4, ERG (Homo sapiens, UniProt P11308 1-479)
# T4 sequence: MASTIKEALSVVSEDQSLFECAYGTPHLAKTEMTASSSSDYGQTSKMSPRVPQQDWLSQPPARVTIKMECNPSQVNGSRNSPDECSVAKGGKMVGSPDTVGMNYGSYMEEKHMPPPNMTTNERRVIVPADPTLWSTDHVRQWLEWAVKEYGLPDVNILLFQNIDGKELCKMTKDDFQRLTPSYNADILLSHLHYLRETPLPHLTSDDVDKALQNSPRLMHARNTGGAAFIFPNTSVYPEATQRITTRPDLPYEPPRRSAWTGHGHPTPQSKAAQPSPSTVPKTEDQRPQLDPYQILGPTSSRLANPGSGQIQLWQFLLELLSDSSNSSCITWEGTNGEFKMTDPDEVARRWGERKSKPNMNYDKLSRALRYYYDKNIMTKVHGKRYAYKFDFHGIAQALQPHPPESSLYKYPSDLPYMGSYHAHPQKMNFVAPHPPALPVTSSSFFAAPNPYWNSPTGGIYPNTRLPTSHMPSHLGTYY
# How it was run: as §1
# ELF1 = ELF1 (Homo sapiens, UniProt P32519 1-619)
# How it was run: as §1
# EHF = target: T5, EHF (Homo sapiens, UniProt Q9NZC4 1-300)
# T5 sequence: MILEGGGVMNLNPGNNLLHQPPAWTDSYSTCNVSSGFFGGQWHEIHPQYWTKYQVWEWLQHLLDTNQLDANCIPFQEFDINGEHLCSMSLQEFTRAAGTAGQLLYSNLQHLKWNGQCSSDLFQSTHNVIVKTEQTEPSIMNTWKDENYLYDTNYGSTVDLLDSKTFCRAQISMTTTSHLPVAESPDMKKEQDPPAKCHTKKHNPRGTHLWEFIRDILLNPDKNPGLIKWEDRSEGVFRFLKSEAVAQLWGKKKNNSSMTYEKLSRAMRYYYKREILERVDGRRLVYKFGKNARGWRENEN
# How it was run: as §1
# SPI1 = SPI1 (Homo sapiens, UniProt P17947 1-270)
# How it was run: as §1
# ELK3 = target: T6, ELK3 (Homo sapiens, UniProt P41970 1-407)
# T6 sequence: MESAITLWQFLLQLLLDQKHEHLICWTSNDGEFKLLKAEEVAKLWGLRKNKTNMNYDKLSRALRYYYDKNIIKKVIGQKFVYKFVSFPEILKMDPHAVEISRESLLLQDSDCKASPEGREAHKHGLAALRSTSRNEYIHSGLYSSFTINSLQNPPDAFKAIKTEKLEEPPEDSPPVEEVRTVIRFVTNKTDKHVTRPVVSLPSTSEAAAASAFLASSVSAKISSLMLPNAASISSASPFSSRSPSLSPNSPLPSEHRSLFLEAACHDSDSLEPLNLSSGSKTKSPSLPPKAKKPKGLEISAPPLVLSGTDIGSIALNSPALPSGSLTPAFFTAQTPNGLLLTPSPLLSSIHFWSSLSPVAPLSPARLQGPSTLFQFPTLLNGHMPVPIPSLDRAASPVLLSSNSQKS
# How it was run: as §1
# FEV = target: T7, FEV (Homo sapiens, UniProt Q99581 1-238)
# T7 sequence: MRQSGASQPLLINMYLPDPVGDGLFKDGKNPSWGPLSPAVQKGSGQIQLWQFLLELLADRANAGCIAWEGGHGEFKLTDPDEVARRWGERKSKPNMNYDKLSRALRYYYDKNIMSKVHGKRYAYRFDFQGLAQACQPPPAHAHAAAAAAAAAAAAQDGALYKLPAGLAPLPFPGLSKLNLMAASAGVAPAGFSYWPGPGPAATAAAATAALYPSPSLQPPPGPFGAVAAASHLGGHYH
# How it was run: as §1
# ETV5 = ETV5 (Homo sapiens, UniProt P41161 1-510)
# How it was run: as §1
# SPIC = target: T8, SPIC (Homo sapiens, UniProt Q8N5J4 1-248)
# T8 sequence: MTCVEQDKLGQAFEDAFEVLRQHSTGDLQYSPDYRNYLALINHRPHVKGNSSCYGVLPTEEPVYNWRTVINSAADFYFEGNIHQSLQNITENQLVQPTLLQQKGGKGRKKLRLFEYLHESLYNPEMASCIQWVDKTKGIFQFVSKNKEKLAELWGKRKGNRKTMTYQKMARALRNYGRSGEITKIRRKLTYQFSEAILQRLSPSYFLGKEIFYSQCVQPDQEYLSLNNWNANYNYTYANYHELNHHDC
# How it was run: as §1
# ELF4 = ELF4 (Homo sapiens, UniProt Q99607 1-663)
# How it was run: as §1
# ETV1 = ETV1 (Homo sapiens, UniProt P50549 1-477)
# How it was run: as §1
# ERF = target: T9, ERF (Homo sapiens, UniProt P50548 1-548)
# T9 sequence: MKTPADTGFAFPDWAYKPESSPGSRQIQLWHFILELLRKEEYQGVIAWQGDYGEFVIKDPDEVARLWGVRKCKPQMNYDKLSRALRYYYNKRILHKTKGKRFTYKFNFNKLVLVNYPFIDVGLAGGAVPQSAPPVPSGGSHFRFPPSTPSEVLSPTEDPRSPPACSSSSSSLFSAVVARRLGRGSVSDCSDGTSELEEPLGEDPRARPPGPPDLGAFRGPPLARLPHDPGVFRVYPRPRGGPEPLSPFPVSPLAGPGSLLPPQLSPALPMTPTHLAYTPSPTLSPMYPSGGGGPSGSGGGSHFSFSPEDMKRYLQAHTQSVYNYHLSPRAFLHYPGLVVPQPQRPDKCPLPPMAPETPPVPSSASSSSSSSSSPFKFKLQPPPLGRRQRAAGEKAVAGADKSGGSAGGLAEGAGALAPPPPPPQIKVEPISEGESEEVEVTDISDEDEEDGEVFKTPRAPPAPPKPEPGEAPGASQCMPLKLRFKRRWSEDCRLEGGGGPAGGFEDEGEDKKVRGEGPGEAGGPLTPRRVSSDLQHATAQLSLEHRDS
# How it was run: as §1
# ETV3L = target: T10, ETV3L (Homo sapiens, UniProt Q6ZN32 1-361)
# T10 sequence: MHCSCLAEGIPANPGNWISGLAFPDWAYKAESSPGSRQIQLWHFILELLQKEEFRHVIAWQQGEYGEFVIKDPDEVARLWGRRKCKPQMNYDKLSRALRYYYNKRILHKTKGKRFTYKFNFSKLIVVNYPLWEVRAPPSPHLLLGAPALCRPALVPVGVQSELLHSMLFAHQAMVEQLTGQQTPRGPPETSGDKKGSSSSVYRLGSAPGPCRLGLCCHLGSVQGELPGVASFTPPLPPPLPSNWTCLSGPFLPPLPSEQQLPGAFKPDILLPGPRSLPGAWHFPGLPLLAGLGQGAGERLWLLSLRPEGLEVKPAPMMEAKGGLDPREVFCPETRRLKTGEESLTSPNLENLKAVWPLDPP
# How it was run: as §1
# ETS2 = target: T11, ETS2 (Homo sapiens, UniProt P15036 1-469)
# T11 sequence: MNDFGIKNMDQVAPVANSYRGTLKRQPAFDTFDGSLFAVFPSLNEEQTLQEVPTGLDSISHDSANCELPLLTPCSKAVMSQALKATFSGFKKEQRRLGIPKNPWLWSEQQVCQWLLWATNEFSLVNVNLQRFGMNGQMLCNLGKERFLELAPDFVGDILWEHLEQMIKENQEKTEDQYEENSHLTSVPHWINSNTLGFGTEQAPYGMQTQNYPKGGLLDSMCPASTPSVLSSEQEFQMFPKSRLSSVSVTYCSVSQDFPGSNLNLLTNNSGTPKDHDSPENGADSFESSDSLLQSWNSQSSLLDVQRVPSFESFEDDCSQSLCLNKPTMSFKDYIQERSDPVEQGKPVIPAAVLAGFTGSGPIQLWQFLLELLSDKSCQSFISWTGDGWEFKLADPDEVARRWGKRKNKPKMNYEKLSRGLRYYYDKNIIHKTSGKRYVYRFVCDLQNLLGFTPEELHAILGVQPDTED
# How it was run: as §1
# ELF5 = target: T12, ELF5 (Homo sapiens, UniProt Q9UKW6-2 1-255)
# T12 sequence: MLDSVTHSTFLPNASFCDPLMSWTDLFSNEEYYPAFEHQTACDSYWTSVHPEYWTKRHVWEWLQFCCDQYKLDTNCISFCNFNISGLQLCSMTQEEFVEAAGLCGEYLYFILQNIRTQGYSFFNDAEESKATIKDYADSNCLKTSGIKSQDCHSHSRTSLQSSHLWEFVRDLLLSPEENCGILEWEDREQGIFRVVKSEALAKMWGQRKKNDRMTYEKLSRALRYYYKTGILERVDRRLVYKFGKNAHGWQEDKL
# How it was run: as §1
# ETV6 = ETV6 (Homo sapiens, UniProt P41212 1-452)
# How it was run: as §1
# Chain of ELF4 (Q99607 whole entry): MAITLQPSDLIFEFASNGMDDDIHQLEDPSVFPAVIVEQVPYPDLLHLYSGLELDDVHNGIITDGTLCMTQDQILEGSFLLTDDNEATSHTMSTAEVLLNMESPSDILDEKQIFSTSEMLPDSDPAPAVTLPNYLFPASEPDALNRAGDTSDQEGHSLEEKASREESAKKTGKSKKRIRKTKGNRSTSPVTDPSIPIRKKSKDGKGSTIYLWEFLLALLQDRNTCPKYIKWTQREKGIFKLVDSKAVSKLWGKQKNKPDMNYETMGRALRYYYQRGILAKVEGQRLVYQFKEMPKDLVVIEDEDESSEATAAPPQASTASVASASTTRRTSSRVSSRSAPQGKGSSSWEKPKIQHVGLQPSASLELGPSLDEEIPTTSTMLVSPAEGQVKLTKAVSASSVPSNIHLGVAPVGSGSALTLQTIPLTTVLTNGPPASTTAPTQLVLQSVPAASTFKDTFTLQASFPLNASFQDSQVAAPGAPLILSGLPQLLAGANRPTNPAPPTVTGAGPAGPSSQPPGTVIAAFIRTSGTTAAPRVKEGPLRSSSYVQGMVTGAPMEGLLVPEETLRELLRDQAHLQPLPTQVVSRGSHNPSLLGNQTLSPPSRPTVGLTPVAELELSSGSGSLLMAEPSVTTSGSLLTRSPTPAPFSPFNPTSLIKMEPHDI
# Chain of ETV6 (P41212 whole entry): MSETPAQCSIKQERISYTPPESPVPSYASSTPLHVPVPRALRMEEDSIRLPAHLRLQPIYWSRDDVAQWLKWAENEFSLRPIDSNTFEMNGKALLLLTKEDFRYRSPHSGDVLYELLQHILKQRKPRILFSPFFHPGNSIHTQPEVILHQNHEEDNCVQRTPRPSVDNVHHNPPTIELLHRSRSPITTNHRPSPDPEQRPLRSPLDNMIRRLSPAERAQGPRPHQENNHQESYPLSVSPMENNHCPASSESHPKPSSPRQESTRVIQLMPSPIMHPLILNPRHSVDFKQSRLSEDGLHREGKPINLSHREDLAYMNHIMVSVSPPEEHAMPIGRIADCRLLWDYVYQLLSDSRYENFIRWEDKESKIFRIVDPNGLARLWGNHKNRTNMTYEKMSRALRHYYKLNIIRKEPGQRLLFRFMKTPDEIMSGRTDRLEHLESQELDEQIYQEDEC
# Chain of ELF1 (P32519 whole entry): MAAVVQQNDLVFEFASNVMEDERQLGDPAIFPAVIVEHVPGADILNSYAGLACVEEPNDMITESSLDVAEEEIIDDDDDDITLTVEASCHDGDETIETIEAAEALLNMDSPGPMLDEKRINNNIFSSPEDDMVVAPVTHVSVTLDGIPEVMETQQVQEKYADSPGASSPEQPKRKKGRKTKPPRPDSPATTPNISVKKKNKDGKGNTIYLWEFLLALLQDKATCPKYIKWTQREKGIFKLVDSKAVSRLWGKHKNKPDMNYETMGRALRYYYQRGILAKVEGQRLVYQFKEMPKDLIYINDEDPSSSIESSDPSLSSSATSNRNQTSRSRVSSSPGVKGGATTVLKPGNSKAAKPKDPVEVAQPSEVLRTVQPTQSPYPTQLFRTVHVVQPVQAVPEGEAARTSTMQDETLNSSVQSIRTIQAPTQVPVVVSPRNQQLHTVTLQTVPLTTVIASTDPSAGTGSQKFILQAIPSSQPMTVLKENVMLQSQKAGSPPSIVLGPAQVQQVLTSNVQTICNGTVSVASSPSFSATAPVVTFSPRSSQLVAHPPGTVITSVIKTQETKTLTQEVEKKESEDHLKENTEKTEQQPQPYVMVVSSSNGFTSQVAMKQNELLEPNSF
# Chain of ETV1 (P50549 whole entry): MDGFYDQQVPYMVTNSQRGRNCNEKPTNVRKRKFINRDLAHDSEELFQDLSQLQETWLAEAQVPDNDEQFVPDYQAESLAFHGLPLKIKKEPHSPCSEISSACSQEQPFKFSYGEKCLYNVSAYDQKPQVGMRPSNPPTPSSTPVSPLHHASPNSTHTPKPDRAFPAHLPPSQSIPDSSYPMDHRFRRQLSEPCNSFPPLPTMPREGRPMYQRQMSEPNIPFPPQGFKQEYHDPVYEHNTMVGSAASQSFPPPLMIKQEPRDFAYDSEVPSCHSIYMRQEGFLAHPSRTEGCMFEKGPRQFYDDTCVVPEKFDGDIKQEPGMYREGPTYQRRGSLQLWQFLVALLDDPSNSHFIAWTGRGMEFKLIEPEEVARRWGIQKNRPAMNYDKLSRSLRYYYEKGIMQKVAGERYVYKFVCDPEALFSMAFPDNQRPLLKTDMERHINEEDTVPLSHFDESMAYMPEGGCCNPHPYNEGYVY
# Chain of ETV5 (P41161 whole entry): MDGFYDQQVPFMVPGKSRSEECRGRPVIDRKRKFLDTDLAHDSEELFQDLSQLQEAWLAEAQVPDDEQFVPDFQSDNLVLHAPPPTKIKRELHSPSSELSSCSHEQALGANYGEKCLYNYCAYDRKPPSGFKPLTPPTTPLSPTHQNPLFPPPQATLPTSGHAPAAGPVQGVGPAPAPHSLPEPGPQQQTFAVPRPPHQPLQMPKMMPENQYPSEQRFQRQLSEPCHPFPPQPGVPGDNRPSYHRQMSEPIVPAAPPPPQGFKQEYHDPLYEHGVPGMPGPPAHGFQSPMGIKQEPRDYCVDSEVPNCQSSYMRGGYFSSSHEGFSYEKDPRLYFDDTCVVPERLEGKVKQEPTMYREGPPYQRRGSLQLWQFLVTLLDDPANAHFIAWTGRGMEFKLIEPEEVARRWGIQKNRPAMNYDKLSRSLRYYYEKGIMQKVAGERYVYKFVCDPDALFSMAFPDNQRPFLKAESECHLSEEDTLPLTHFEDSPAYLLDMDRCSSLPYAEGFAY
sequence,measurement,setting,value
CATACG,binding signal,FLI1,"1.05 fold enrichment (6-mer frequency, TF over GST control)"
same,binding signal,ELK1,"1.01 fold enrichment (6-mer frequency, TF over GST control)"
same,binding signal,GABPA,"1.03 fold enrichment (6-mer frequency, TF over GST control)"
same,binding signal,ERG,"1.06 fold enrichment (6-mer frequency, TF over GST control)"
same,binding signal,ELF1,"1.08 fold enrichment (6-mer frequency, TF over GST control)"
same,binding signal,EHF,"1.07 fold enrichment (6-mer frequency, TF over GST control)"
same,binding signal,SPI1,"1.06 fold enrichment (6-mer frequency, TF over GST control)"
same,binding signal,ELK3,"1.12 fold enrichment (6-mer frequency, TF over GST control)"
same,binding signal,FEV,"1.05 fold enrichment (6-mer frequency, TF over GST control)"
same,binding signal,ETV5,"1.08 fold enrichment (6-mer frequency, TF over GST control)"
same,binding signal,SPIC,"1.04 fold enrichment (6-mer frequency, TF over GST control)"
same,binding signal,ELF4,"1.03 fold enrichment (6-mer frequency, TF over GST control)"
same,binding signal,ETV1,"1.06 fold enrichment (6-mer frequency, TF over GST control)"
same,binding signal,ERF,"1.13 fold enrichment (6-mer frequency, TF over GST control)"
same,binding signal,ETV3L,"1.12 fold enrichment (6-mer frequency, TF over GST control)"
same,binding signal,ETS2,"1.01 fold enrichment (6-mer frequency, TF over GST control)"
same,binding signal,ELF5,"1.06 fold enrichment (6-mer frequency, TF over GST control)"
same,binding signal,ETV6,"1.01 fold enrichment (6-mer frequency, TF over GST control)"
